These results are taken from the supplement of paper PMC10811239.

SMILES strings stand for the structures.

The test system of experiment [1] is LEGO organoid PTCC (PTEN-/-; TP53-/-; CDKN2A-/-; CDKN2B-/-). As to the kind of experiment: bioluminescence (viable cell) signal fold change after vs before treatment, normalised to DMSO (ratio); higher = more tumour cell growth / less inhibition. The following applies: 10 µM; treatment time 6 days. The method, then:
(§1)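 Luc2-labelled iPSC-derived glioblastoma-like organoids (LEGOs, genotypes PT = PTEN-/-;TP53-/-, PTCC = plus CDKN2A/B-/-, PTN = plus NF1-/-) were treated with 10 uM drug for 6 days (applied every other day) at 37 C. Bioluminescence imaging was done before treatment and 2 days after the last dose. BLI signals were normalised to the DMSO control on the same day and then to the pre-treatment signal (N=3).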

The test system of experiment [2] is LEGO organoid PTN (PTEN-/-; TP53-/-; NF1-/-). The description is as above. The following applies: 10 µM; treatment time 6 days. How it is done:
as §1

For `CC(C)c1c(C(=O)Nc2ccccc2)c(-c2ccccc2)c(-c2ccc(F)cc2)n1CC[C@@H](O)C[C@@H](O)CC(=O)[O-].CC(C)c1c(C(=O)Nc2ccccc2)c(-c2ccccc2)c(-c2ccc(F)cc2)n1CC[C@@H](O)C[C@@H](O)CC(=O)[O-].[Ca+2]` [Atorvastatin Calcium], the results for the bioluminescence in experiment [1] and in experiment [2] were 0.222 and 0.0875, respectively.

For `Nc1[nH]c(=O)ncc1F` [Fluorocytosine], the bioluminescence turned out to be 1.01 in experiment [1] and 1.26 in experiment [2].

On to `C#CCN[C@@H]1CCc2ccccc21` [Rasagiline], for which the bioluminescence in experiment [1] amounted to 1.19; in experiment [2], 0.976.

As to `COc1cc(Nc2c(C#N)cnc3cc(OCCCN4CCN(C)CC4)c(OC)cc23)c(Cl)cc1Cl` [Bosutinib], the results for the bioluminescence in experiment [1] and in experiment [2] were 0.731 and 0.669, respectively.

Regarding `COC(=O)C1=C(C)NC(C)=C(C(=O)OCCN(C)Cc2ccccc2)C1c1cccc([N+](=O)[O-])c1.Cl` (stereo unspecified) [Nicardipine hydrochloride], the bioluminescence in experiment [1] turned out to be 1.19; in experiment [2], 1.14.

For the compound `OC(Cn1cncn1)(Cn1cncn1)c1ccc(F)cc1F` [Fluconazole], the bioluminescence worked out at 0.967 in experiment [1] and 1.54 in experiment [2].

As for `Cc1nc2c([nH]1)CCN(C(=O)c1ccc(NC(=O)c3ccccc3-c3ccccc3)cc1)c1ccccc1-2.Cl` [Conivaptan hydrochloride], the figures for the bioluminescence in experiment [1] and in experiment [2] were 3.25 and 0.375, respectively.

For the compound `CCCCS(=O)(=O)N[C@@H](Cc1ccc(OCCCCC2CCNCC2)cc1)C(=O)O` [Tirofiban], the bioluminescence in experiment [1] was determined as 1.21; in experiment [2], 0.848.

For the compound `Nc1nc(=O)c2c(CCc3ccc(C(=O)N[C@@H](CCC(=O)[O-])C(=O)[O-])cc3)c[nH]c2[nH]1.Nc1nc(=O)c2c(CCc3ccc(C(=O)N[C@@H](CCC(=O)[O-])C(=O)[O-])cc3)c[nH]c2[nH]1.O.O.O.O.O.[Na+].[Na+].[Na+].[Na+]` [Pemetrexed Disodium Hydrate], the bioluminescence worked out at 0.95 in experiment [1] and 1.05 in experiment [2].

With `CN1CCN(C2=Nc3cc(Cl)ccc3Nc3ccccc32)CC1` [Clozapine], the bioluminescence worked out at 0.388 in experiment [1] and 0.617 in experiment [2].

In the case of `C[N+](C)(C)CCO.[Cl-]` [Choline chloride], the results for the bioluminescence in experiment [1] and in experiment [2] were 0.614 and 2.09, respectively.

`C=CC(=O)N1CCC[C@@H](n2nc(-c3ccc(Oc4ccccc4)cc3)c3c(N)ncnc32)C1` [Ibrutinib]: the figures for the bioluminescence in experiment [1] and in experiment [2] were 1.87 and 1.26, respectively.

Take `O=C1CCC(N2C(=O)c3ccccc3C2=O)C(=O)N1` (stereo unspecified) [Thalidomide]: the bioluminescence in experiment [1] amounted to 0.79; in experiment [2], 1.38.

`CCc1c(C)[nH]c2c1C(=O)C(CN1CCOCC1)CC2.Cl` (stereo unspecified) [Molindone hydrochloride]: the results for the bioluminescence in experiment [1] and in experiment [2] were 1.39 and 1.2, respectively.

As to `Nc1nc(=O)n([C@@H]2CS[C@H](CO)O2)cc1F` [Emtricitabine], the bioluminescence in experiment [1] amounted to 0.872; in experiment [2], 0.495.

Take `COc1ccccc1OCC(O)COC(N)=O` (stereo unspecified) [Methocarbamol]: the bioluminescence worked out at 1.84 in experiment [1] and 2.82 in experiment [2].

Turning to `CC(C)NCC(O)COc1cccc2ccccc12.Cl` (stereo unspecified) [Propranolol hydrochloride], the values for the bioluminescence in experiment [1] and in experiment [2] were 0.672 and 1.25, respectively.

Turning to `CC1(C)S[C@@H]2[C@H](NC(=O)[C@H](N)c3ccc(O)cc3)C(=O)N2[C@H]1C(=O)O.O.O.O` [Amoxicillin trihydrate], the bioluminescence in experiment [1] was 2.36; in experiment [2] it was 0.841.

Consider `CC(=O)Nc1ccc(O)cc1` [Acetaminophen], for which the bioluminescence in experiment [1] came out at 0.686; in experiment [2], 0.918.

`CSc1ccc2c(c1)N(CCC1CCCCN1C)c1ccccc1S2.Cl` (stereo unspecified) [Thioridazine hydrochloride]: the figures for the bioluminescence in experiment [1] and in experiment [2] were 0.704 and 1.56, respectively.

Turning to `NS(=O)(=O)Cc1noc2ccccc12` [Zonisamide], the bioluminescence in experiment [1] and in experiment [2] was 1.19 in each case.

Consider `Cc1cc(C)cc(OCC2CNC(=O)O2)c1` (stereo unspecified) [Metaxalone], for which the bioluminescence in experiment [1] is 1.35; in experiment [2], 1.62.

Regarding `Clc1ccc2c(c1)C(N1CCNCC1)=Nc1ccccc1O2` [Amoxapine], the figures for the bioluminescence in experiment [1] and in experiment [2] were 1.25 and 0.981, respectively.

As to `Cc1ccc(C(=O)c2cc(O)c(O)c([N+](=O)[O-])c2)cc1` [Tolcapone], the bioluminescence in experiment [1] came to 2.93; in experiment [2] it was 1.31.

As to `Cc1c(C)c2c(c(C)c1O)CC[C@@](C)(CCC[C@H](C)CCC[C@H](C)CCCC(C)C)O2` [α-Vitamin E], the bioluminescence is 1.41 in experiment [1] and 2.48 in experiment [2].

For `NC(=O)c1cnccn1` [Pyrazinamide], the bioluminescence in experiment [1] is 1.24; in experiment [2] it was 1.72.

For `CCCC(CCC)C(=O)O.CCCC(CCC)C(=O)[O-].[Na+]` [Divalproex Sodium], the bioluminescence in experiment [1] came to 0.404; in experiment [2] it was 0.401.

On to `FC(F)(F)C(Cl)Br` (stereo unspecified) [Anestan], for which the bioluminescence in experiment [1] amounted to 0.664; in experiment [2] it was 1.3.

With `N[C@@H](CC(=O)O)C(=O)O` [L-Aspartic acid], the figures for the bioluminescence in experiment [1] and in experiment [2] were 1.1 and 0.451, respectively.

For `C[C@@H]1O[C@@H]1P(=O)(O)O.NC(CO)(CO)CO` [Fosfomycin Tromethamine], the bioluminescence in experiment [1] is 1.69; in experiment [2], 0.813.

For the compound `CN1C(=O)OC(C)(C)C1=O` [Trimethadione], the bioluminescence was 1.38 in experiment [1] and 0.909 in experiment [2].

Consider `O=C1Nc2ccc(Cl)cc2[C@@](C#CC2CC2)(C(F)(F)F)O1` [Efavirenz], for which the bioluminescence amounted to 1.96 in experiment [1] and 0.908 in experiment [2].

With `COc1cc(C(C)=O)ccc1OCCCN1CCC(c2noc3cc(F)ccc23)CC1` [Iloperidone], the bioluminescence was found to be 1.06 in experiment [1] and 2.12 in experiment [2].
